Reference: PubChem BioAssay (NCATS)
Records with an inconclusive call do not appear. Values without a mark were called inactive. Active and inactive are the calls of the source. The call rests on the fitted dose curve; in most records, active means well fitted cell-killing curve with a large enough effect; inconclusive means small, poorly fitted or top-dose-only effect, or effect the other way; inactive means no such curve, though single readings can be large or run the other way.

assay: Quantitative highthroughput screen to assess conditional lethalithy of SEM cells grown in Human Plasma-Like Medium with dialyzed fetal bovine serum (HPLM+ds) (AID 1963882); conditions: SEM B-ALL cells in HPLM+ds, CellTiter-Glo viability, 48 h; series mostly up to 45.8 µM; viability: at the top concentration; further: nearly all actives have a fitted effect of over 35% in size
Excerpt: Assay Provider: Jason Cantor Ph.D.
Department of Biochemistry
University of Wisconsin-Madison, Madison, WI, USA
Chemical screening studies have identified drug sensitivities across hundreds of cancer cell lines but most putative therapeutics fail to translate. Discovery and development of drug candidates in models that more accurately reflect nutrient levels in human blood is a major challenge. Here we performed high-throughput screens in conventional versus Human Plasma-Like Medium (HPLM) to identify compounds that were "missed" when screening using the artificial culture condition. Sets of conditional anticancer compounds spanned phases of clinical development and included non-oncology drugs were assessed. […] We also traced conditional phenotypes for several chemotherapeutics to availability of HPLM-specific metabolites and confirmed others for compounds whose reported targets are encoded by nonessential genes. Our findings establish generalizable strategies for exploiting conditional lethality in HPLM to reveal therapeutic candidates and mechanisms of action in cancer cells.
Described herein are the results of each viability screens against three cell lines: NOMO1 (an acute myeloid leukemia cell line); P12-Ichikawa (a T-cell acute lymphoblastic leukemia); and SEM (a B-cell ALL). Each assay was screened using 3 different cell culture media: homemade human plasma-Like medium with 10% dialyzed fetal bovine serum (HPLM+ds); RPMI1640 with 10% untreated FBS and 5mM glucose (RPMI+s); and RPMI1640 with 10% dialyzed fetal bovine serum and 5 mM glucose (RPMI+ds).
PROTOCOL TABLE (as described by Inglese J, Shamu CE and Guy RK. 2007)
SEQUENCE No. (e.g., 1, 2, 3, etc.); […] (e.g., Cells, Incubation, Reagent, etc.); VALUE and DESCRIPTION.
1; Cells; 5 uL; white, solid bottom 1536-well Greiner assay plate.
2; Compounds; 23 nL; Kalypsis pin tool (Wako USA) equipped with a 1536-well pin head to transfer to the assay plates.
3; Incubation; 48 hours; 37C incubation.
4; Reagent; 3 uL; CellTiter Glo (Promega).
5; Incubation; 5 min, room temperature
6; Detection; Luminescence, Viewlux PerkinElmer.
NOTES (numbers refer to Sequence numbers above)
1. Briefly, 5 ul of cell reagent was dispensed using a Multidrop Combi Dispenser. The NOMO1 and SEM cells were plated at 500 cells/well and the P12-Ichikawa line at 1000 cells/well.
2. After seeding the cells, 23 nL of MIPE 4.1 library compounds (in DMSO) were added to each plate using a Kalypsys 1536 Pintool dispenser. Bortezomib at final concentration of […] and DMSO were added to each plate as positive and negative controls respectively. For each screen, MIPE 4.1 compounds were added over an eleven-point concentration range […] in 3-fold dilutions.
3. Each plate was covered with a stainless steel gasketed lid to prevent evaporation and incubated for 48 hour at 37C, 95% relative humidity, and 5% CO2.
4-5. Three microliter CellTilter-GloTM luminescent substrate mix (Promega) reagent was added to the assay plate and incubated at room temperature for 5 min.
6. The luminescence signal was measured using a ViewLux (PerkinElmer) multiplate reader with a 2 second exposure time per plate. Data for each compound were normalized as percent viability such that measurements for DMSO and the empty well controls in each plate were defined as 100% and 0%, respectively.
Potency means the concentration at half of the fitted maximal effect.

| SMILES | viability | Potency |
| --- | --- | --- |
| Cc1ncc(OC[C@@]2(c3cccc(F)c3)C[C@H]2C(=O)Nc2ccc(F)cn2)c(C)n1 | 82.7% | – |
| CC1=C(O)C(=O)C=C2C1=CC=C1[C@@]2(C)CC[C@@]2(C)[C@@H]3C[C@](C)(C(=O)O)CC[C@]3(C)CC[C@]12C | – | 2.64 µM (active) |
| Oc1ccc2c3c1O[C@H]1c4[nH]c5c(c4C[C@@]4(O)[C@@H](C2)N(CC2CC2)CC[C@]314)C[C@@]1(O)[C@H]2Cc3ccc(O)c4c3[C@@]1(CCN2CC1CC1)[C@H]5O4 | 108% | – |
| CCOP(=O)(OCC)C(C)NC(=O)N(CCCl)N=O (stereo not given) | 81.8% | – |
| CC(=CCCC1=CCC(C2=CC(=O)OC2O)OC1O)CCC1=C(C)CCCC1(C)C (stereo not given) | 97.7% | – |
| O=C(N[C@H]1CN2CCC1CC2)c1ccc(Cl)cc1 | 84.4% | – |
| Cc1ccccc1-n1c(Cn2ncc3c(N)ncnc32)nc2cccc(C)c2c1=O | 104% | – |
| Cc1cc(SCc2sc(-c3ccc(C(F)(F)F)c(F)c3)nc2C)ccc1OCC(=O)O | 99.5% | – |
| CCOC(=O)c1cncn1[C@H](C)c1ccccc1 | 95.1% | – |
| C[C@@H]1O[C@@H](O[C@@H]2C=C3CC[C@@H]4[C@@H](CC[C@]5(C)[C@H](c6ccc(=O)oc6)CC[C@@]45O)[C@@]3(C)CC2)[C@H](O)[C@H](O)[C@H]1O | – | 0.0235 µM (active) |
| CCOc1ccccc1-n1c(C(C)N2CCN(C(=O)COc3ccc(Cl)cc3)CC2)nc2ccccc2c1=O (stereo not given) | – | 1.05 µM (active) |
| C[C@]12CC[C@@H]3[C@@H](CCC4=CC(=O)CC[C@@H]43)[C@@H]1CC[C@@H]2OC(=O)CCc1ccccc1 | 90.5% | – |
| C[C@]12CCC(=O)C=C1CC[C@@H]1[C@H]3CC[C@](C)(O)[C@@]3(C)CC[C@@H]12 | 86.7% [at 92.2 µM] | – |
| C[C@]12CC[C@H]3[C@@H](CCC4=CC(=O)CC[C@@]43C)[C@H]1CC[C@H]2O | 102% | – |
| NC1=NC(=O)N2CC12 (stereo not given) | – | 3.32 µM (active) |
| CCCC[N+]1(C)[C@H]2CC(OC(=O)[C@H](CO)c3ccccc3)C[C@H]1[C@H]1O[C@H]12 (stereo not given in full) | 122% | – |
| Cc1[nH]nc2ccc(-c3cncc(OC[C@@H](N)Cc4c[nH]c5ccccc45)c3)cc12 | – | 0.187 µM (active) |
| C[C@]12CCC(=O)C(O)=C1CC[C@@H]1[C@H]3CCC(=O)[C@@]3(C)CC[C@@H]12 | 97.3% | – |
| Cn1c(CCCC(=O)O)nc2cc(N(CCCl)CCCl)ccc21 | 89.8% | – |
| C[C@](O)(CS(=O)(=O)c1ccc(F)cc1)C(=O)Nc1ccc(C#N)c(C(F)(F)F)c1 | 87.9% | – |

| SMILES | viability | Potency |
| --- | --- | --- |
| CN1C(=O)COc2c(C(=O)NC3CN4CCC3CC4)cc(Cl)cc21 (stereo not given) | 103% | – |
| O=c1cccc2n1CC1CNC[C@H]2C1 | 92.5% | – |
| CC(C)(O)C=CC(=O)[C@](C)(O)[C@H]1[C@H](O)C[C@]2(C)[C@@H]3CC=C4[C@@H](C=C(O)C(=O)C4(C)C)[C@]3(C)C(=O)C[C@@]12C | – | 0.059 µM (active) |
| CN(C)CCN(C)CCc1ccc(Cl)c(Cl)c1 | 90.6% | – |
| CNC(=O)N1N=C(c2ccc(N)cc2)c2cc3c(cc2CC1C)OCO3 (stereo not given) | – | 10.5 µM (active) |
| NCC1(CC(=O)O)CCCCC1 | 103% | – |
| O=C(Oc1ccc([N+](=O)[O-])cc1)N1CCN(Cc2cccc(Oc3ccccc3)c2)CC1 | 103% | – |
| O=C(O)CNC(=O)c1c(O)c2ccccc2n(Cc2ccccc2)c1=O | 101% | – |
| c1cc2c(cc1[C@H]1OC[C@H]3[C@H]1CO[C@H]3c1ccc3c(c1)OCO3)OCO2 | 70.8% | – |
| CC[C@@H]1[C@@H](C)O[C@@](O)([C@@H](C)[C@H](O)[C@H](C)[C@H]2OC(=O)C=CC=C[C@@H](C)[C@@H]([C@@H](C)[C@@H](O)[C@H](C)[C@@]3(O)C[C@H](O[C@H]4C[C@H](O)[C@H](O)[C@H](C)O4)[C@H](CC)[C@@H](C)O3)OC(=O)C=CC=C[C@@H]2C)C[C@H]1O[C@H]1C[C@H](O)[C@H](O)[C@H](C)O1 | – | 2.35 µM (active) |
| CC(C)(C)[C@]1(O)C[C@@H]2OC(=O)C[C@@]23C(=O)O[C@@H]2OC(=O)[C@H](O)C213 (stereo not given in full) | 103% | – |
| CC(C)(C)c1cc(C=C(C#N)C#N)cc(Br)c1O | 96% | – |
| c1ccc2c(CN3CCNCC3)cccc2c1 | 86.2% | – |
| COC[C@H]1OC(=O)c2coc3c2[C@@]1(C)C1=C(C3=O)C2CCC(=O)[C@@]2(C)C[C@H]1OC(C)=O (stereo not given in full) | 105% | – |
| CC(=O)OCC1=C(C(=O)O)N2C(=O)[C@@H](N)[C@@H]2SC1 | 80.5% | – |
| CC(C)N(CCNC(=O)CN1CCCC1=O)C(C)C | 97.6% | – |
| C[C@]12COC(=O)C[C@@H]1CC[C@@H]1[C@H]2CC[C@@]2(C)[C@H]1CC[C@]2(C)O | 96.1% | – |
| C[C@@H]1[C@@H](C(=O)C[C@H]2O[C@@H]3O[C@]4(C)CC[C@@H]5[C@H](C)CC[C@@H]([C@H]2C)[C@@]35OO4)O[C@@H]2O[C@]3(C)CC[C@H]4[C@H](C)CC[C@@H]1[C@@]24OO3 | – | 26.4 µM (active) |
| CNCC(O)c1ccc(O)cc1 (stereo not given) | 89.3% | – |
| COC1(CS(=O)c2ccccc2)CCN(CCc2c[nH]c3ccc(F)cc23)CC1 (stereo not given) | 86.7% | – |
